FEN1 inhibitor: blocks human flap endonuclease 1; P39748; Recombinant FEN1 flap cleavage, fluorescence, 15 min; Potency, µM (doses to about 114 µM), without a hit: top-dose activity change, negative = inhibition, actives largely listed as inhibitors; 0.35% of 390,000 active; AID 588795; note: nearly all actives have a fitted effect of over 65% in size
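Compounds are tested as a concentration series against 10 nM FEN1; after a 15 min room-temperature preincubation, 50 nM substrate starts cleavage, with plate reads at 0 and 15 min. Normalized responses are fitted by a Hill equation.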
RECQ1 inh: inhibitors of human RECQ1 DNA helicase; RECQ1 DNA unwinding, red fluorescence kinetic read; P46063; AID 2549; Potency, µM (titrated, usually from 57.3 µM), for inactives: at the highest dose activity, negative = inhibition, usual class: inhibitors; 0.54% of 240,000 active;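 note: plate controls were vehicle for no effect and no enzyme for full effect; nearly all actives have a fitted effect of over 30% in size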
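RECQ1T1 50 nM; forked duplex (20 bp + 30-nt ss tails) 200 nM, ATP 2 mM final; pH 8.0, 2 mM MgCl2, 2.5 ug/ml poly(dI-dC); 15 min compound preincubation; discontinuous kinetic read over 2 h at RT.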
APEX1 inh: APE1 (human) endonuclease inhibition | P27695 | recombinant APE1, TAMRA/BHQ-2 abasic DNA cleavage fluorescence | Potency, µM (top dose mostly 65.8 µM), for the others: at the top dose activity change, negative = inhibition, actives largely listed as inhibitors | 0.35% of 350,000 active | AID 2517;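 note: plate controls were vehicle for no effect and reference inhibitor for full effect; nearly all actives have a fitted effect of over 55% in size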
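Enzyme (0.75 nM final) and test compound are incubated 15 min at room temperature before adding 50 nM quenched THF abasic-site duplex. Cleavage dequenches TAMRA, followed at 525/598 nm over three reads one minute apart.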
TDP1 block: TDP1 (human) enzyme inhibition | recombinant TDP1, AlphaScreen DNA substrate cleavage | Potency, µM (series often up to 130 µM), inactives show at the top dose activity change, negative = inhibition, most hits filed as inhibitors | 0.28% of 350,000 active | AID 485290; note: nearly all actives have a fitted effect of over 40% in size
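Compounds were preincubated with Tdp1 (1 nM final) for 15 min at room temperature before substrate (15 nM final) started a 5 min reaction; beads (10 ug/ml final) were then added for 10 min before AlphaScreen detection.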
BLM helicase inh: inhibitors of human Bloom syndrome helicase BLM. Potency, µM (doses to about 56.1 µM), for inactives: at the highest dose activity change, negative = inhibition, most hits filed as inhibitors. P54132. AID 2528. 0.2% of 350,000 active. recombinant BLM DNA unwinding, fluorescence dequenching;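 note: plate controls were vehicle for no effect and no enzyme for full effect; nearly all actives have a fitted effect of over 35% in size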
Numbers without * were called inactive; i = inactive; ? = inconclusive; · = no result given; ! = not confirmed by another sample. This is a sample that favours compounds with a hit; in the whole collection about 0.92% have one here. Calls come from the whole dose curve; as a rule, active = well fitted curve in the direction sought with a large enough effect; inconclusive = small, poorly fitted or top-dose-only effect, or another doubt; inactive = no such curve, though single readings can be large; an effect the other way counts as inactive or inconclusive. Unless noted, % is set by controls: 0 for no effect and ±100 for the full control effect; potency is the fitted concentration of half-maximal effect.

SMILES	FEN1 inhibitor	RECQ1 inh	APEX1 inh	TDP1 block	BLM helicase inh
CCN(Cc1cccc(S(=O)(=O)O)c1)c1ccc(C(=C2C=CC(=[N+](CC)Cc3cccc(S(=O)(=O)O)c3)C=C2)c2ccc(O)cc2S(=O)(=O)O)cc1	13µM*	·	·	·	·
N#Cc1nc(Nc2ccc(F)cc2)nc(NC2CCCC2)n1	·	·	·	0%	·
[O-][n+]1c2c(nn1-c1ccccc1)/C(=N/O)CCC2	-3%	i	2%	0%	-1%
CC(=O)Nc1ccc(/C=C/c2ccnc3ccccc23)cc1	-20%	·	·	·	·
CCc1ccc[n+](-c2[nH]c(=O)sc2/C=N/N=C(\[O-])c2cccnc2)c1	1%	·	33%	-1%	-2%
O=C(/C=C/c1ccco1)N1CCN(S(=O)(=O)c2ccccc2)CC1	11%	·	?	10µM*	·
CC(=O)Nc1ccc(NC(=O)CN(c2ccc(C34CC5CC(CC(C5)C3)C4)cc2)S(C)(=O)=O)cc1	-17%	i	4%	8%	-13%
COc1ccc(Nc2nc(N3CCCCC3)c3ccccc3n2)cc1	-10%	?	5%	6%	-27%
CCC(C(=O)OC)n1nnc2sc(-c3ccccc3)cc2c1=O (configuration not stated)	-6%	·	·	-2%	-5%
COCCN1C(=O)C(=O)/C(=C(/O)c2ccc(S(=O)(=O)N3CCOCC3)cc2)C1c1ccc(C(C)C)cc1 (configuration not stated)	·	-4%	-3%	0%	-1%
CCCCCC#CCC#CCC#CCC#CCCCC(=O)O	·	1.1µM*!	2µM*!	-4%	13µM*!
O=c1c2ccccc2sn1-c1ccccc1	?	-5%	-5%	12%	-1%
COc1cccc2sc(NC(=O)c3ccc4c(c3)OCCO4)nc12	-17%	·	·	5%	-1%
CC(=O)/C=C/c1ccc2ccccc2n1	1%	-11%	10%	0%	-4%
COc1ccccc1/C=C1\SC(=S)N(CCC(=O)Nc2ccc(C(=O)O)c(O)c2)C1=O	?	·	-3%	·	-9%
O=C(Cn1nnc(-c2cc(C(F)(F)F)cc(C(F)(F)F)c2)n1)NNC(=S)Nc1ccc(Cl)cc1	-32%	5%	-1%	-6%	18µM*
CCCCCCCCCC[n+]1ccc(/C=C/c2c[nH]c3ccccc23)c2ccccc21	45µM*	·	·	·	·
O=C(O)C1(C(=O)O)CCC1.[NH2-].[NH2-].[Pt+2]	·	-28%	11µM*	23%	-6%
COc1cc(N2C(=O)C=CC2=O)ccc1N1C(=O)C=CC1=O	50µM*	·	·	·	·
Cc1cc(-c2csc(NC(=O)C3=COCCO3)n2)c(C)n1C	12%	·	15%	-4%	·
CCN(CC)c1ccc(/C=C/c2c(C)cnc3ccccc23)cc1	-22%	·	·	·	·
CC[N+](C)(C)c1ccc(/C=C/c2ccc3ccccc3n2)cc1	45µM*	·	·	·	·
Cc1cccc(C(=O)Nc2ccc(N3CCN(c4ccc(F)cc4)CC3)c(C(=O)O)c2)c1	-3%	·	·	-14%	0%
COc1ccccc1NC(=O)C(=N\O)/C(C)=N/O	-13%	-6%	22µM*	?	-3%
O=C(N/N=C/c1ccc([N+](=O)[O-])o1)c1sc2ccccc2c1Cl	40µM*	i	1%	·	-9%
SMILES	FEN1 inhibitor	RECQ1 inh	APEX1 inh	TDP1 block	BLM helicase inh
Cc1cc(C)nc(NN2C(=O)/C(=C/c3ccccc3)SC2=S)n1	11%	-6%	0%	-8%	-1%
CCCOc1cccc(C2c3c(oc4ccc(F)cc4c3=O)C(=O)N2CCCN2CCOCC2)c1 (configuration not stated)	12%	·	·	1%	1%
Cc1ccc(C)c(NS(=O)(=O)c2cc(C(=O)Nc3ccccc3-c3ccccc3)ccc2C)c1	-11%	i	?	-2%	-9%
CCCN(C(=O)c1cc(C)ccc1C)c1c(N)n(Cc2ccccc2)c(=O)[nH]c1=O	11%	·	16%	0%	·
CCN(CC)S(=O)(=O)c1ccc(N2CCCCC2)c(NC(=O)/C=C/c2ccc(OC)c(OC)c2)c1	0%	0%	-12%	0%	-2%
CN(C)C(=O)c1ccc(-c2cncnc2NCc2cccs2)cc1	·	-13%	2%	28µM*	3%
Cc1ccc2ccc3cccc4ccc1c2c34	9%	-7%	-6%	56µM*	·
O=C1c2cccc3c([N+](=O)[O-])ccc(c23)C(=O)N1O	3.2µM*	·	-44%	·	-16%

Assay outcomes (PubChem)
